The campaign covered roughly 39,000 compounds. About 3,300 (8.5%) were called active. Only a selection was taken, and actives are over-represented in it overall.
Test system: HepG2
Assay: cytotoxicity call (relative viability < 0.9)
Conditions: 10 µM

Row | Compound | cytotoxicity call
1 | N[C@H]1CCCN(Cc2cccnc2)C1 | inactive
2 | C[C@H](N)[C@H](O)c1ccc(O)c(O)c1 | inactive
3 | C#CCO[C@H]1CN2CCC1CC2 | inactive
4 | CC1(C)OCC2(CNC2)CO1 | inactive
5 | Cc1cc(C2=NO[C@](c3cc(Cl)cc(Cl)c3)(C(F)(F)F)C2)ccc1C(=O)NCC(=O)NCC(F)(F)F | inactive
6 | CC(C)N(CCC(C(N)=O)(c1ccccc1)c1ccccn1)C(C)C.O=P(O)(O)O (stereo not given) | inactive
7 | NCC[C@H]1COc2ccccc2O1 | inactive
8 | CN[C@@H]1[C@@H]2[C@H]3CCN2C[C@H]1O3 | inactive
9 | COC(=O)[C@]1(Cc2ccccc2CN=[N+]=[N-])N=C(c2ccc(OCCCO)cc2)O[C@@H]1c1ccccc1N=[N+]=[N-] | active
10 | Cc1ccc(OC(=O)N(C)C[C@H]2OCc3ccccc3-c3c(n(C)c4ccccc34)C(=O)N([C@H](C)CO)C[C@@H]2C)cc1 | active
11 | Cc1ccc(C=C2C(=O)NC(=O)NC2=O)cc1 | inactive
12 | COC(=O)[C@H]1CNCCN1c1ccccc1 | inactive
13 | C[C@H]1CN([C@@H](C)CO)C(=O)c2c(c3ccccc3n2C)-c2ccccc2CO[C@H]1CN(C)C(=O)Oc1ccccc1 | inactive
14 | CCn1nc(-c2cccnc2)nc2c(=O)n(C)c(=O)nc1-2 | active
15 | Oc1ccccc1-c1ccccc1 | inactive
16 | CC(=O)OC(C)(C)/C=C/C(=O)C(C)(O)[C@H]1[C@H](O)C[C@@]2(C)[C@H]3CC=C4[C@@H](C[C@H](O)C(=O)C4(C)C)[C@]3(C)C(=O)C[C@]12C (stereo not given in full) | active
17 | O=S1(=O)COC2(CNC2)CN1 | inactive
18 | CC(C)[C@@]1(NC(=O)[C@H]2C[C@@H]3c4cccc5[nH]cc(c45)C[C@H]3N(C)C2)O[C@@]2(O)[C@H]3CCCN3C(=O)[C@@H](Cc3ccccc3)N2C1=O | inactive
19 | CC=Cc1ccc2c(c1)OCO2 | inactive
20 | COC(=O)NC(=S)Nc1ccccc1NC(=S)NC(=O)OC | active
21 | CN1C[C@H]2CN[C@H]2C1 | inactive
22 | COc1ccc(OC(=O)N(C)C[C@@H]2OCc3ccccc3-c3c(n(C)c4ccccc34)C(=O)N([C@@H](C)CO)C[C@@H]2C)cc1 | inactive
23 | CCOc1ccc(N2CCNCC2)nn1 | inactive
24 | C1CC(NC2CCOCC2)CCO1 | inactive
25 | Cl.O=C1CCC2(O)C3Cc4ccc(O)c5c4C2(CCN3CC2CC2)C1O5 (stereo not given) | inactive
26 | O=[N+]([O-])c1cc(O)c(O)c([N+](=O)[O-])c1 | inactive
27 | C[N+]1(C)C2CC(OC(=O)C(CO)c3ccccc3)CC1C1OC12.[Br-] (stereo not given) | inactive
28 | [N-]=[N+]=NCc1ccccc1C[C@]1(C(=O)N2CCOCC2)N=C(c2ccc(OCCCO)cc2)O[C@H]1c1ccccc1N=[N+]=[N-] | active

Row | Compound | cytotoxicity call
29 | COC(=O)[C@]1(Cc2ccccc2CN=[N+]=[N-])N=C(c2ccc(OCCCO)cc2)O[C@@H]1c1ccccc1CN=[N+]=[N-] | active
30 | COc1ccc(OC)c(C(O)C(C)N)c1.Cl (stereo not given) | active
31 | NC1(Cc2ccc(Cl)cc2)CC1 | inactive
32 | CCOP(=S)(OCC)SCSP(=S)(OCC)OCC | inactive
33 | COc1ccc(N(C(=O)Oc2c(C)cccc2C)c2ccnc(Nc3ccc(N4CCN(C)CC4)cc3)n2)c(OC)c1 | inactive
34 | Cc1ccc2nc(CCN)[nH]c2c1 | inactive
35 | CN1CCc2cc3c(cc2C1O)OCO3.Cl (stereo not given) | inactive
36 | CN(CC[C@H](N)CC(=O)N[C@H]1C=C[C@@H](n2ccc(N)nc2=O)O[C@@H]1C(=O)O)C(=N)N | inactive
37 | C=C(C)C1Cc2c(ccc3c(=O)c4c(oc23)COc2cc(OC)c(OC)cc2-4)O1 (stereo not given) | inactive
38 | Cl.NCCc1cc(O)c(O)cc1O | inactive
39 | CC1OC(OC2C=C3CCC4C(CCC5(C)C(c6ccc(=O)oc6)CCC45O)C3(C)CC2)C(O)C(O)C1O (stereo not given) | active
40 | NC(=N[N+](=O)[O-])NCCC[C@H](N)C(=O)O | inactive
41 | O=C(NC[C@H]1CC[C@@H]2NC[C@@H]2O1)C1CCCC1 | inactive
42 | COc1ccc(OC(=O)N(C)C[C@H]2OCc3ccccc3-c3c(n(C)c4ccccc34)C(=O)N([C@H](C)CO)C[C@H]2C)cc1 | inactive
43 | C[C@@H]1CN([C@@H](C)CO)C(=O)c2c(c3ccccc3n2C)-c2ccccc2CO[C@@H]1CN(C)C(=O)Oc1ccccc1 | inactive
44 | O=C(c1ccno1)N1C[C@@H]2CCN[C@@H]2C1 | inactive
45 | C[C@@H]1O[C@@H](O[C@H]2CC[C@]3(C=O)[C@H]4CC[C@]5(C)[C@@H](C6=CC(=O)OC6)CC[C@]5(O)[C@@H]4CC[C@]3(O)C2)[C@H](O)[C@H](O)[C@H]1O | active
46 | CNC(=O)Oc1ccc2c(c1)C1(C)CCN(C)C1N2C.O=S(=O)(O)O (stereo not given) | active
47 | CCCCC(=O)N1C[C@@H]2CCNC[C@@H]21 | inactive
48 | CCN1CCN(c2nc(=O)cc(C)[nH]2)CC1 | inactive
49 | CC1(C)C(=O)C=CC2(C)C1=C(O)C(=O)C1(C)C2CCC2(C)C(c3ccoc3)CC3OC321 (stereo not given) | active
50 | CC12CCC3c4ccc(OC(=O)N(CCCl)CCCl)cc4CCC3C1CCC2O (stereo not given) | active
51 | COc1cc2c3cc1Oc1c(OC)c(OC)cc4c1[C@@H](Cc1cccc(c1)Oc1ccc(c(O)c1)C[C@@H]3N(C)CC2)N(C)CC4 | inactive
52 | CNC(=O)[C@H]1C[C@H]2CN(CC3CC3)C[C@H]1O2 | inactive
53 | CCCCCCCCCc1ccc(O)cc1 | active
54 | CN1[C@@H]2CC[C@@H]1CC(N)C2 (stereo not given in full) | inactive
55 | CC(C)(C)c1o[nH]c(=O)c1C[C@@H](N)C(=O)O | inactive

— the antibiotic and cytotoxicity screens of Wong et al. (2023)
